Where “and” joins values, the source holds several entries; their conditions need not be identical. Identical values can stand only once. Inconclusive results are not listed. Some structures have more than one record in an assay (separate samples or runs), and their calls can disagree. Calls of active or inactive are those of the source. Rule for the calls, unless noted: active = hit-call score of the fitted dose curve at least 0.9, where 1 is the maximum; inconclusive = response in the unintended direction; inactive = score below 0.9.

In test [1] the test system is Sodium/Iodide Symporter (NIS), SLC5A5 (gene 6528). In words: CPHEA_Stoker_NIS_Inhibition_RAIU: CPHEA's Radioactive Iodide Uptake (RAIU) Assay for Sodium/Iodide Symporter (NIS) Inhibition, Stoker and Laws Labs (AID 2283841). Summed up:
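HEK293T cells stably expressing human NIS (hNIS-HEK293T-EPA) were exposed to test chemicals at 0.001–100uM (0.5% final DMSO) with 125I at a final 329pM in HBSS/10mM HEPES pH 7.4. After 2 hours at room temperature and ice-cold washes, intracellular 125I was counted as CPM and normalized to DMSO wells.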

Test [2] can be described thus: CPHEA_Stoker_NIS_Cytotoxicity: Cytotoxicity Assessment for CPHEA's Radioactive Iodide Uptake (RAIU) Assay for Sodium/Iodide Symporter (NIS) Inhibition, Stoker and Laws Labs (AID 2283897). In short, it runs like this:
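hNIS-HEK293T-EPA human kidney cells were exposed for 2 hours at room temperature to test chemicals (0.001–100uM, 0.5% final DMSO) in HEPES-buffered HBSS, pH 7.4. Viability was read as ATP content by luciferase bioluminescence, loss of signal versus DMSO.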

Test [3] deals with Estrogen receptor (Homo sapiens) (UniProt P03372). Kind of test: ATG_hERa_XSP2: Attagene TRANS-FACTORIAL Multi-Species (XSP2) HepG2 Assay for human Estrogen Receptor (ERa) (AID 2283827). In short, it runs like this:
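Trans-activation of exogenous human ERa-Gal4 chimera read in HepG2 as reporter transcript after 24 h exposure; medium included 3 nM 6-alpha-fluorotestosterone and 1.5 nM norgestrel. Quantified by RT-PCR with capillary electrophoresis, positive-direction fitting against DMSO.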

Test [4] deals with frog Estrogen Receptor (ER2), gene 100174814. In words: ATG_frER2_XSP2: Attagene TRANS-FACTORIAL Multi-Species (XSP2) HepG2 Assay for frog Estrogen Receptor (ER2) (AID 2283828). In short, it runs like this:
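Induction of reporter mRNA, baseline set by DMSO, is the endpoint. The panel was run in transfected HepG2 cells over 24 h, with 3 nM 6-alpha-fluorotestosterone and 1.5 nM norgestrel present to stimulate androgen receptor.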

Test [5] has as its target Peroxisome proliferator-activated receptor gamma (Homo sapiens) (UniProt P37231). In words: ATG_hPPARg_XSP2: Attagene TRANS-FACTORIAL Multi-Species (XSP2) HepG2 Assay for human Peroxisome Proliferator-activated Receptor gamma (PPARg) (AID 2283829).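 Note: actives raise reporter mRNA above DMSO so AC50 reflects PPARg activation.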 In short, it runs like this: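 Human HepG2 cells carried transiently transfected Gal4 reporter units and were treated with chemical for 24 h alongside androgen-receptor stimulants (3 nM 6-alpha-fluorotestosterone, 1.5 nM norgestrel). Reporter transcripts were detected by RT-PCR with capillary electrophoresis, analysed in the positive direction against DMSO.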

The target in test [6] is mouse Peroxisome Proliferator-activated Receptor gamma (PPARg), Pparg (gene 19016) (UniProt P37238). Kind of test: ATG_mPPARg_XSP2: Attagene TRANS-FACTORIAL Multi-Species (XSP2) HepG2 Assay for mouse Peroxisome Proliferator-activated Receptor gamma (PPARg) (AID 2283830).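 Note: hits are gains in reporter mRNA above DMSO so AC50 marks activation.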 Summed up: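 Multiplexed TRANS reporter readout: after 24 h chemical exposure of transfected HepG2 cells (with 3 nM 6-alpha-fluorotestosterone, 1.5 nM norgestrel present), RNA reverse-transcribed, amplified, 6-FAM-labelled and resolved by capillary electrophoresis; mouse PPARg-Gal4 induction scored against DMSO.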

For test [7], the target named is Nuclear receptor subfamily 1 group I member 2 (Mus musculus) (UniProt O54915). Kind of test: ATG_mPXR_XSP2: Attagene TRANS-FACTORIAL Multi-Species (XSP1) HepG2 Assay for mouse Pregnane X Receptor (PXR) (AID 2283831). Summed up: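 Fluorescence signals from capillary electrophoresis of RT-PCR-amplified reporter mRNA give the readout, gain-of-signal versus DMSO. Transfected HepG2 cells, 24 h dosing, medium contained 3 nM 6-alpha-fluorotestosterone and 1.5 nM norgestrel.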

Test [8] concerns the target zebrafish Thyroid Hormone Receptor alpha (TRa), thraa (gene 30670) (UniProt Q98867). Kind of test: ATG_zfTRa_XSP2: Attagene TRANS-FACTORIAL Multi-Species (XSP1) HepG2 Assay for zebrafish Thyroid Hormone Receptor alpha (TRa) (AID 2283832).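 Note: actives raise zebrafish TRa-Gal4 reporter transcript above DMSO baseline.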 Summed up: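 Chimeric zebrafish TRa-Gal4 activity read in transfected human HepG2 as GAL4-UAS reporter transcripts, 24 h post-dose, via RT-PCR with labeled primer extension and capillary electrophoresis. Medium also carries 3 nM 6-alpha-fluorotestosterone and 1.5 nM norgestrel; DMSO baseline.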

Test [9] relates to zebrafish Peroxisome Proliferator-activated Receptor gamma (PPARg), gene 557037. In words: ATG_zfPPARg_XSP2: Attagene TRANS-FACTORIAL Multi-Species (XSP2) HepG2 Assay for zebrafish Peroxisome Proliferator-activated Receptor gamma (PPARg) (AID 2283833).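 Note: actives increase reporter signal over DMSO so AC50 reflects activation.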 Summed up:
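HepG2, transient MRTU transfection, 24 h compound; zfPPARg-GAL4 reporter mRNA by RT-PCR + capillary electrophoresis; gain-of-signal vs DMSO.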

The test system of test [10] is turtle Thyroid Hormone Receptor, alpha (TRa), gene 101949057. Kind of test: ATG_trTRa_XSP2: Attagene TRANS-FACTORIAL Multi-Species (XSP1) HepG2 Assay for turtle Thyroid Hormone Receptor, alpha (TRa) (AID 2283834).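 Note: hits raise reporter mRNA over the DMSO baseline so AC50 marks activators.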 Summed up: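 Multiplexed TRANS reporter assay; HepG2 carrying NR-Gal4 constructs treated 24 h. mRNA of the GAL4-UAS reporter quantified via labelled RT-PCR fragments on a genetic analyzer, vs DMSO negative control.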

Test [11] can be described thus: ATG_M_61_XSP2: Attagene TRANS-FACTORIAL Multi-Species (XSP2) HepG2 Assay for M61 Transcription Factor (Internal Marker) (AID 2283835; active = hit-call score of the fitted dose curve at least 0.9, where 1 is the maximum; inactive = score below 0.9;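 note: reporter mRNA of an internal background marker read by RT-PCR and capillary electrophoresis; active means a rise in signal above the DMSO baseline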). In short, it runs like this:
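Signal was mRNA induction detected as fluorescence after RT-PCR and capillary electrophoresis, analysed in the gain direction with DMSO as baseline. HepG2 cells transiently carrying reporter constructs received chemicals for 24 h.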

Test [12] has as its target zebrafish Thyroid Hormone Receptor beta (TRb), thrb (gene 30607) (UniProt Q9PVE4). Kind of test: ATG_zfTRb_XSP2: Attagene TRANS-FACTORIAL Multi-Species (XSP1) HepG2 Assay for zebrafish Thyroid Hormone Receptor beta (TRb) (AID 2283836). Summed up:
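Reporter transcripts measured by RT-PCR, 6-FAM labelling, HpaI digestion and capillary electrophoresis after 24 h chemical exposure. Human HepG2 cells carry an exogenous zebrafish TRb-GAL4 chimera; medium included 3 nM 6-alpha-fluorotestosterone plus 1.5 nM norgestrel.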

Test [13] can be described thus: ATG_XTT_Cytotoxicity_XSP2: Cytotoxicity Assessment in the Attagene TRANS-FACTORIAL Multi-Species (XSP2) HepG2 Assay (AID 2283837). In short, it runs like this:
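XTT-based cell number read-out in human HepG2 liver cells carrying transfected reporter units, measured 24 h after chemical dosing. Activity is signal loss versus DMSO baseline.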

Test [14] deals with human Thyroid hormone Receptor alpha (TRa), THRA (gene 7067) (UniProt P10827). In words: ATG_hTRa_XSP2: Attagene TRANS-FACTORIAL Multi-Species (XSP2) HepG2 Assay for human Thyroid hormone Receptor alpha (TRa) (AID 2283838). Summed up:
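Reporter transcripts were read by RT-PCR with fluorescent primer extension, HpaI digestion and capillary electrophoresis. These came from HepG2 cells carrying multiplexed TRa-Gal4 TRANS constructs, harvested 24 hours after dosing. The medium also held 6-alpha-fluorotestosterone (3 nM) and norgestrel (1.5 nM), and increases were fitted against DMSO.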

Test [15] has as its target frog Thyroid hormone Receptor alpha (TRa), thra-a (gene 397942) (UniProt P15204). In words: ATG_frTRa_XSP2: Attagene TRANS-FACTORIAL Multi-Species (XSP2) HepG2 Assay for frog Thyroid hormone Receptor alpha (TRa) (AID 2283839). Summed up:
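Chimeric frog TRα-GAL4 activity in human liver cells measures reporter transcript induction 24 h post-dose. Detection uses RT-PCR, HpaI-digested labelled products and fluorescence capillary electrophoresis; DMSO serves as negative control.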

Test [16] addresses human Thyroid hormone Receptor beta (TRb), THRB (gene 7068) (UniProt P10828). Kind of test: ATG_hTRb_XSP2: Attagene TRANS-FACTORIAL Multi-Species (XSP2) HepG2 Assay for human Thyroid hormone Receptor beta (TRb) (AID 2283840).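 Note: actives raise reporter mRNA so potency reflects agonist-like gain of signal.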 Summed up: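 Gain-of-signal reporter transcription, referenced to DMSO, was measured in transiently transfected HepG2 after 24 h exposure; labeled RT-PCR products were resolved by capillary electrophoresis. Assay medium included 3 nM 6-alpha-fluorotestosterone and 1.5 nM norgestrel.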

A short description of test [17]: CEETOX_H295R_11DCORT_noMTC: CeeTox H295R High-throughput Steroidogenesis Assay for 11-Deoxycortisol (11DCORT), maximum tolerated concentration (MTC) filtered results only (AID 2283911; active = hit-call score of the fitted dose curve at least 0.9, where 1 is the maximum; inactive = score below 0.9). Particulars: actives raise or lower the signal. Summed up:
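Forskolin-primed (10 uM, 48 h) H295R adrenal cells are dosed for 48 h at 0.1% DMSO; medium 11-deoxycortisol is quantified by LC-MS/MS against a 7-point standard curve, with activity fitted in both directions versus DMSO.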

Test [18] in a line: CEETOX_H295R_OHPREG_noMTC: CeeTox H295R High-throughput Steroidogenesis Assay for OH-Pregnenolone (OHPREG), maximum tolerated concentration (MTC) filtered results only (AID 2283912; active = hit-call score of the fitted dose curve at least 0.9, where 1 is the maximum; inactive = score below 0.9). The note with it: actives raise or lower the signal. In short, it runs like this: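 Readout is HPLC-MS/MS quantification of 17alpha-hydroxypregnenolone released by forskolin-stimulated H295R cells over 48 h of chemical exposure, DMSO as baseline.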

A short description of test [19]: ATG_M_32_XSP2: Attagene TRANS-FACTORIAL Multi-Species (XSP2) HepG2 Assay for M19 Transcription Factor (Internal Marker) (AID 2283826). In short, it runs like this:
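An internal background marker among multiplexed transfected reporters in HepG2 liver cells was measured 24 h after dosing. Androgen receptor stimulation came from 3 nM 6-alpha-fluorotestosterone and 1.5 nM norgestrel.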

zebrafish Thyroid Hormone Receptor alpha (TRa), thraa (gene 30670), sequence (Q98867 whole entry, looked up, the tested form may be a part): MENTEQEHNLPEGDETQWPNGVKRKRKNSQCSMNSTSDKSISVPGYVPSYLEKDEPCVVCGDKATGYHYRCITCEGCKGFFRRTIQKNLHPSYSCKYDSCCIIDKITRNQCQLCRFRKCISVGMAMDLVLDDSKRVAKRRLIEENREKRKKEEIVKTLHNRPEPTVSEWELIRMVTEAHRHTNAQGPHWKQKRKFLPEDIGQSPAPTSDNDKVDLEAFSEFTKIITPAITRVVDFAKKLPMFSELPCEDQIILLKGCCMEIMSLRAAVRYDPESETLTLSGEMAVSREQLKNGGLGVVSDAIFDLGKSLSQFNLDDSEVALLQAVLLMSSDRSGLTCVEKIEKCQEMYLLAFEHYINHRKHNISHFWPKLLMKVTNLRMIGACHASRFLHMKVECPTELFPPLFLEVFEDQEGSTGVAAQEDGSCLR
frog Thyroid hormone Receptor alpha (TRa), thra-a (gene 397942), sequence (P15204 whole entry, looked up, the tested form may be a part): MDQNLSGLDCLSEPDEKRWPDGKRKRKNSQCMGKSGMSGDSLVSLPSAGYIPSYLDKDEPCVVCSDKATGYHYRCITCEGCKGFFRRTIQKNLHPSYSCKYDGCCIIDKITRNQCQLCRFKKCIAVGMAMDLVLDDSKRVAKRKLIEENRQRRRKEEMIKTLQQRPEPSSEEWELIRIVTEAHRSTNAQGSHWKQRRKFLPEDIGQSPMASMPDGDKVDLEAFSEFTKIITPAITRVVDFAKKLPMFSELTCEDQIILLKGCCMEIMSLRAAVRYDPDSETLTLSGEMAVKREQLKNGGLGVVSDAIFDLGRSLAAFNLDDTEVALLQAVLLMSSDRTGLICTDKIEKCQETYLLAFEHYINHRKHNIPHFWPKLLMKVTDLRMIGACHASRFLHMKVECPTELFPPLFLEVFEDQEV
Estrogen receptor (Homo sapiens), sequence (P03372 whole entry, looked up, the tested form may be a part): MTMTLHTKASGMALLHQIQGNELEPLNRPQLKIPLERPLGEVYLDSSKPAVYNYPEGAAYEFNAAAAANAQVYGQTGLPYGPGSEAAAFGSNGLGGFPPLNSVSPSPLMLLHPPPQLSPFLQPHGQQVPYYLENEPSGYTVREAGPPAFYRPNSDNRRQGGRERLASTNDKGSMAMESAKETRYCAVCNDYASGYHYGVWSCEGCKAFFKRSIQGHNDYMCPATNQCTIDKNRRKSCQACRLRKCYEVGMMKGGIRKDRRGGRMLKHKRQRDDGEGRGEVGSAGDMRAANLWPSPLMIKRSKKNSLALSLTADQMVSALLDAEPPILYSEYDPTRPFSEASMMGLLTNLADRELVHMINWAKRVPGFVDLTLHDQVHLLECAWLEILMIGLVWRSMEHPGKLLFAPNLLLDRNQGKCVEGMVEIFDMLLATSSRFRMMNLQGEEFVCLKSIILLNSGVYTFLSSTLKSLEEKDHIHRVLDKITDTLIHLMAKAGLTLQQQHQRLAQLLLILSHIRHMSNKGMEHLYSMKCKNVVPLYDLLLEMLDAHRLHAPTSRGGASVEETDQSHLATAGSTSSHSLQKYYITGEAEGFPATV
human Thyroid hormone Receptor beta (TRb), THRB (gene 7068), sequence (P10828 whole entry, looked up): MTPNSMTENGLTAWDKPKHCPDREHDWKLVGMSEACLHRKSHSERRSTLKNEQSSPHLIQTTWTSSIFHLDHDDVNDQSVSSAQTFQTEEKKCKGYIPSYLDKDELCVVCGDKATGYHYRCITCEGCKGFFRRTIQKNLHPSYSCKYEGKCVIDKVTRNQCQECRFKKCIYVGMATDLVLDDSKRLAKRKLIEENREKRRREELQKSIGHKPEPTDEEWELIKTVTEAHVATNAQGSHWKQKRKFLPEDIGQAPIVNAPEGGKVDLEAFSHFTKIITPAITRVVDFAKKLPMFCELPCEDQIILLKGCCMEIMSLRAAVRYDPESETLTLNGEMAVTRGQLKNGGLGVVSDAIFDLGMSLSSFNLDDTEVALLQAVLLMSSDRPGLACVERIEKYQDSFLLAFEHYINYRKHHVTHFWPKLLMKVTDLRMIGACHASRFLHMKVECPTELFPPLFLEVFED
mouse Peroxisome Proliferator-activated Receptor gamma (PPARg), Pparg (gene 19016), sequence (P37238 whole entry, looked up, the tested form may be a part): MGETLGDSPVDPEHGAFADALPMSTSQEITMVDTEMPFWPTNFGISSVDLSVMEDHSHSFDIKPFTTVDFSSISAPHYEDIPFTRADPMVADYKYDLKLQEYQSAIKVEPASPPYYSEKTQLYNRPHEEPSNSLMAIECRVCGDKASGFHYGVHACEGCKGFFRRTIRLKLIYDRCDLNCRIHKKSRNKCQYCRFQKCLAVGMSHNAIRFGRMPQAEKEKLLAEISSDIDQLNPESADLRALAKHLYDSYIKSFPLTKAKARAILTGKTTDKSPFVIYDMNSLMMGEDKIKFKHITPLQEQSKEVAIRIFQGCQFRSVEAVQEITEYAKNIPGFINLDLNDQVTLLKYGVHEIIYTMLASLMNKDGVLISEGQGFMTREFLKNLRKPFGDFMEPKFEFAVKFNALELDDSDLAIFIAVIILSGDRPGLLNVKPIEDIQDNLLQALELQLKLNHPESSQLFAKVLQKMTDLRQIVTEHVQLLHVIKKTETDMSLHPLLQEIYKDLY
Peroxisome proliferator-activated receptor gamma (Homo sapiens), sequence (P37231 whole entry, looked up, the tested form may be a part): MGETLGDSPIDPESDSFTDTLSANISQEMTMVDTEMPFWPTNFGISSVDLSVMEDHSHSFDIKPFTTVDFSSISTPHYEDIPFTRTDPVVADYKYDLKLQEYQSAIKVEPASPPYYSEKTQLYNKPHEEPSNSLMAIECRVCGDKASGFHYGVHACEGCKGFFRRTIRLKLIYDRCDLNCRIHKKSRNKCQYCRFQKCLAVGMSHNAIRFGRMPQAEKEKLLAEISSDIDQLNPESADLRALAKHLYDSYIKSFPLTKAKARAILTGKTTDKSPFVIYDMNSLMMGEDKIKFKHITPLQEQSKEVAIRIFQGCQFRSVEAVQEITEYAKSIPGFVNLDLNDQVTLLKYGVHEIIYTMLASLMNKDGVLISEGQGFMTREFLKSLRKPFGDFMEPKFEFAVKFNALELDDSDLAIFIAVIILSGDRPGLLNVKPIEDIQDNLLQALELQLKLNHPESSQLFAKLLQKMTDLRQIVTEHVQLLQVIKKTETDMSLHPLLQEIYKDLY
Nuclear receptor subfamily 1 group I member 2 (Mus musculus), sequence (O54915 whole entry, looked up): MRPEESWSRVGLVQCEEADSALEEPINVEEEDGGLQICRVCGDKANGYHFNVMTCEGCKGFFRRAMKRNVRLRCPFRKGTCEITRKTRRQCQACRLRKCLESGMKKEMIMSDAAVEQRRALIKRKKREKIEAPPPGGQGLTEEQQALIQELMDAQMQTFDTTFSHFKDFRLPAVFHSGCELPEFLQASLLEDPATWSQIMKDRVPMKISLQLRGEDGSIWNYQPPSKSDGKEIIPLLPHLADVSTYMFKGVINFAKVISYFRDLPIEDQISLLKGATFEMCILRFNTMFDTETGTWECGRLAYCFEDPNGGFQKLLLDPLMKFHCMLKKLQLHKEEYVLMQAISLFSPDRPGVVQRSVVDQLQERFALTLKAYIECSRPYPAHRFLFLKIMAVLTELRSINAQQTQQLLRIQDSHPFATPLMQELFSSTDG
zebrafish Thyroid Hormone Receptor beta (TRb), thrb (gene 30607), sequence (Q9PVE4 whole entry, looked up, the tested form may be a part): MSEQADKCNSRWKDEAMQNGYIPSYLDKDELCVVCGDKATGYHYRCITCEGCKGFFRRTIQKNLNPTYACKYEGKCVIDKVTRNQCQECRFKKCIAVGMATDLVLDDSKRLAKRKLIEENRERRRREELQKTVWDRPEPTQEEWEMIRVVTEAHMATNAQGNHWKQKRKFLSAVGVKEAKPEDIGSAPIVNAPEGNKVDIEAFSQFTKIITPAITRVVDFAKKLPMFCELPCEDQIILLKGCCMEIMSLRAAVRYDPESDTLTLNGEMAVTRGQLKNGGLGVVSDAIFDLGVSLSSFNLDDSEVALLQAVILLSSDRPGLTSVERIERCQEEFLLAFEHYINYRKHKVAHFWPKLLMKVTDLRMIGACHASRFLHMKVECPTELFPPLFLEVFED
human Thyroid hormone Receptor alpha (TRa), THRA (gene 7067), sequence (P10827 whole entry, looked up, the tested form may be a part): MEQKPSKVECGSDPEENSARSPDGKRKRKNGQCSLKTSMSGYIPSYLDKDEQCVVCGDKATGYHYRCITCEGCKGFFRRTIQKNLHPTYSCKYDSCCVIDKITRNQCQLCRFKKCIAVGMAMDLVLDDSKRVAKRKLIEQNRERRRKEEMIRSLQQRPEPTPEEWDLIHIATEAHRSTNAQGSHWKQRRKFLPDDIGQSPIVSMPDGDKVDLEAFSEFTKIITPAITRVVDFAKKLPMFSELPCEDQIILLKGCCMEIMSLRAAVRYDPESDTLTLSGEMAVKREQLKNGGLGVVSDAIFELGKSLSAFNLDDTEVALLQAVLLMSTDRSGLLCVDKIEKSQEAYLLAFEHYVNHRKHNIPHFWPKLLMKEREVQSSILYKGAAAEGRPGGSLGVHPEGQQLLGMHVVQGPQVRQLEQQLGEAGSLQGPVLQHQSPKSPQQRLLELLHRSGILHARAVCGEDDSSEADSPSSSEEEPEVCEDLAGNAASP

On to `CCOP(=S)(Oc1ccc([N+](=O)[O-])cc1)c1ccccc1` (configuration not stated), for which the result in [1] and in test [2] was inactive.
As a reminder, the AC50 is the midpoint of the concentration-response curve, whichever way the signal moves. Regarding `c1ccc2c(c1)Nc1ccccc1S2`, the concentration at half-maximal activity (AC50) in test [3] was 12.7 µM (active) and 8.42 µM (active); in test [4] it was 16.7 µM (active) and 5.21 µM (active); in test [5], 22.2 µM (active) and 21.7 µM (active); in [6] it was 27.6 µM (active) and 21.1 µM (active); in test [7], 4.49 µM (active). Further, the call in [7], in test [8], in test [9], in test [10], in test [11] and in [12] was inactive. Further, the call in test [13], in test [14], in [15] and in test [16] was inactive.
Consider `CCOC(=O)c1ccccc1N`, for which the result in test [17] and in test [18] was inactive.
Consider `CC(C)(C)c1ccc(O)cc1`, for which the call in test [19], in [5], in test [6], in test [8], in test [9] and in test [10] was inactive. Moreover, the result in test [11], in test [12], in test [15] and in [1] was inactive. The AC50 in [4] is 14.9 µM (active) and 6.96 µM (active).
Turning to `CCOc1ccc(C(C)(C)COCc2cccc(Oc3ccccc3)c2)cc1`, in test [17], the AC50 is 13.1 µM (active). Moreover, the outcome in [18] was inactive.
Turning to `c1ccc2c(c1)sc1ccccc12`, the result in [1] and in [2] was inactive.
Consider `COC(=O)C(F)(F)C(F)(F)OC(F)(C(F)(F)F)C(F)(F)OC(F)=C(F)F` (configuration not stated), for which the outcome in test [1] was inactive.
Consider `CCC(C)(C)c1ccc(O)cc1`, for which the outcome in [19], in [5], in [6], in [7], in test [8] and in test [12] was inactive. The compound was classed as inactive in test [13], in [15], in test [16] and in test [2]. The AC50 was 6.43 µM (active) and 3.44 µM (active) in test [3]; 27.9 µM (active) and 3.07 µM (active) in [4]; 165 µM (active) and 100 µM (active) in [9].
As for `CCCCC(CC)COP(=O)(Oc1ccccc1)Oc1ccccc1` (configuration not stated), the outcome in test [1] and in test [2] was inactive.
Consider `O=NN1CCCC1`, for which the result in test [1] and in test [2] was inactive.

(Values after PubChem BioAssay (EPA / NIEHS).)
